Screens from PubChem.
Hits are enriched below; roughly 0.45% of the tested compounds scored in any of these assays.
EPAC2 antag – antagonists of human EPAC2; EPAC2 GEF exchange of Rap1B-BODIPY-GDP, fluorescence; Potency, µM (highest dose often 114 µM), usual class: inhibitors; hit rate 0.18% among 360,000; AID 720708; further: nearly all actives have a fitted effect of over 45% in size
Target sequence (Q8WZA2 whole entry, looked up): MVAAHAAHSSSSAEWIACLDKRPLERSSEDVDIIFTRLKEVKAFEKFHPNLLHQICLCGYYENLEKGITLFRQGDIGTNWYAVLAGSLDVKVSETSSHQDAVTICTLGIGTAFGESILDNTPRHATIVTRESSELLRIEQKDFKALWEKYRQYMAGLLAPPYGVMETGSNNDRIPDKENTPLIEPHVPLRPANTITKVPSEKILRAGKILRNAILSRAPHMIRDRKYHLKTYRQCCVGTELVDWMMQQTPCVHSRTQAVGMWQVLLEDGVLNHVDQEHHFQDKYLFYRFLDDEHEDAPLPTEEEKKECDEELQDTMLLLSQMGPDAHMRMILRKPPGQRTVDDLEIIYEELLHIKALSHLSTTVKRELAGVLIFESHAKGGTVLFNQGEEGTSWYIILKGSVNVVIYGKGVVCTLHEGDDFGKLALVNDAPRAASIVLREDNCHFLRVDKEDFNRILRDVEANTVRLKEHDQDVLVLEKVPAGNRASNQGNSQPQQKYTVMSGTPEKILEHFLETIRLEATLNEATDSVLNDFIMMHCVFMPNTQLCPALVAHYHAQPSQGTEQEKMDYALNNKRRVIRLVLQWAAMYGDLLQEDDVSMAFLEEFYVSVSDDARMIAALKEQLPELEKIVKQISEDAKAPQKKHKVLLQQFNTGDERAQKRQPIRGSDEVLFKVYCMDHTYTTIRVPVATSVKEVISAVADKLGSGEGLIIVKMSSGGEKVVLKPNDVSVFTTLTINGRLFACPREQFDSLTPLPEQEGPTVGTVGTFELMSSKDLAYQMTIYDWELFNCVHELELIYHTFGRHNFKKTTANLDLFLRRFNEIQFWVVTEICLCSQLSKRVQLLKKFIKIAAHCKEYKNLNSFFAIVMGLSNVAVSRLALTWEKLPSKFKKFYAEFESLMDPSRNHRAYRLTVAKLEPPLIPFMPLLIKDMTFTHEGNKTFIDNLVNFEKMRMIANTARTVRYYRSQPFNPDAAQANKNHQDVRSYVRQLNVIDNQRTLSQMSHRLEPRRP
USP1 inh – inhibitors of human USP1/UAF1 deubiquitinase; recombinant USP1/UAF1, Ub-Rhodamine cleavage fluorescence; hit rate 0.23% among 390,000; Potency, µM (doses to about 57.1 µM), most hits filed as inhibitors; O94782; further: nearly all actives have a fitted effect of over 60% in size
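High-throughput fluorogenic screen: 1nM USP1/UAF1 complex, Ub-Rho substrate 150nM final, 50mM HEPES pH 7.8 with 0.5mM EDTA, 0.1 mg/ml BSA, 1mM TCEP and 0.01% Tween-20.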
EPAC1 antagonist – EPAC1 (human) antagonism. O95398. EPAC1 GEF assay, Rap1b-BODIPY-GDP exchange fluorescence. Potency, µM (doses to about 115 µM), actives largely listed as inhibitors. hit rate 0.14% among 360,000; further: nearly all actives have a fitted effect of over 50% in size
EPAC2 ag – activates human EPAC2 exchange factor; AID 720711; Potency, µM (highest dose often 154 µM), most hits filed as activators; hit rate 0.079% among 360,000; EPAC2 activation, biochemical qHTS; response scale: 100% = 6.5 mM cAMP response; Q8WZA2; further: nearly all actives have a fitted effect of over 50% in size
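Setup: EPAC2 100 nM, labeled Rap1B complex 250 nM, free GDP 50 uM. Compound titrations pinned in, brief spin, 5 min room temperature incubation. Kinetic fluorescence read over 30 min, normalized to 6.5 mM cAMP.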
EPAC1 ag – activates human EPAC1 exchange factor | O95398 | EPAC1 agonist qHTS, biochemical assay; response scale: 100% = response to 6.5 mM cAMP | Potency, µM (highest dose often 154 µM), usual class: activators | hit rate 0.073% among 360,000; further: nearly all actives have a fitted effect of over 60% in size
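Compounds were pinned as a concentration titration into mixtures of EPAC1 (100 nM), BODIPY-GDP-loaded Rap1B (250 nM) and GDP (50 uM). After 5 min at room temperature, fluorescence was followed for 30 min; activity was scaled to 6.5 mM cAMP.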
Of the large screens only hits and unclear results are named; the others gave an inactive call. The call rests on the fitted dose curve; in most records, active means well fitted curve in the direction sought with a large enough effect; inconclusive means small, poorly fitted or top-dose-only effect, or another doubt; inactive means no such curve, though single readings can be large; an effect the other way counts as inactive or inconclusive.

Nc1c(Cl)ncnc1N/N=C/c1ccc(O)cc1	EPAC2 antag 28µM, EPAC1 antagonist inconclusive
COc1ccc(OC)c(CC2C(=O)Nc3ccc(Br)cc32)c1 (configuration not stated)	none (no result: EPAC2 antag, EPAC1 antagonist, EPAC2 ag, EPAC1 ag)
CCC(=O)N1CCc2cc(OC)c(OC)cc2C1COc1ccc(F)cc1 (configuration not stated)	EPAC2 antag 14µM
CCCNC(=O)c1ccc2c(=O)c(O)c(-c3ccsc3)[nH]c2c1	EPAC2 ag 89.1µM
Cc1ccc(-n2nc3ccc(NC(=O)/C=C/c4ccco4)cc3n2)cc1	EPAC1 antagonist 22µM
COc1cc2c3nnc(-c4ccc(F)cc4)c-3cn(Cc3ccc(F)cc3)c2cc1OC	none
Cc1ccc(NC(=O)C2CCCN2S(=O)(=O)c2cccc3cccnc23)cc1 (configuration not stated)	none (no result: EPAC2 antag, EPAC1 antagonist, EPAC2 ag, EPAC1 ag)
COc1ccc(CN(Cc2ccco2)C(=O)COc2ccccc2OC)cc1	none (no result: EPAC2 antag, EPAC1 antagonist, EPAC2 ag, EPAC1 ag)
Cc1ccc(NC2=C/C(=N\S(=O)(=O)c3cccs3)c3ccccc3C2=O)c(C)c1	USP1 inh 2µM
C=CCOc1c(Br)cc(/C=N/O)cc1OCC	EPAC2 antag inconclusive
Cc1ccc(NS(=O)(=O)c2ccc3c(c2)C(=O)c2ccccc2C3=O)c(C)c1	none
Cc1ccccc1-c1nc(CS(=O)(=O)CC(=O)Nc2c(C)cccc2C)c(C)o1	none (no result: EPAC2 antag, EPAC1 antagonist, EPAC2 ag, EPAC1 ag)
Cc1cc(C)c(S(=O)(=O)/N=C2\C=C(NS(=O)(=O)c3ccccc3)C(=O)c3ccccc32)c(C)c1	EPAC2 antag inconclusive, USP1 inh inconclusive
Cc1cc(C)cc(-n2ccnc2SCC(=O)Nc2ccc3c(c2)OCO3)c1	none (no result: EPAC2 antag, EPAC1 antagonist, EPAC2 ag, EPAC1 ag)
O=[N+]([O-])c1cc(Cl)cc(/C=N/NC(=S)Nc2ccc(S(=O)(=O)N3CCOCC3)cc2)c1O	EPAC2 antag 56.2µM, USP1 inh inconclusive, EPAC1 antagonist inconclusive
CC1=CC(C)(C)N2C(=O)C(=Nc3ccc(O)cc3)c3cccc1c32	EPAC2 antag inconclusive, USP1 inh 3.55µM, EPAC1 antagonist 79.4µM
COc1ccc(C(=O)Nc2cccc(/C=C(\CCC(=O)O)c3nc4ccccc4s3)c2)cc1	EPAC1 antagonist 56.2µM
CCSC(=O)N=Nc1ccc(O)cc1	USP1 inh 32µM
Cc1cc(O)c(Sc2ncn[nH]2)cc1NS(=O)(=O)c1ccc(Cl)cc1	none
O=C(CSc1ccc(-c2ccco2)nn1)c1cccc([N+](=O)[O-])c1	EPAC1 antagonist 20µM
O=C(Nc1cc(C(=O)Nc2ccccc2C(=O)O)cc(C(=O)Nc2ccccc2C(=O)O)c1)c1ccccc1	USP1 inh inconclusive, EPAC1 antagonist 10µM
O=C1NC(=S)S/C1=C\c1cc(Cl)ccc1Cl	EPAC2 antag 56.2µM, EPAC1 antagonist inconclusive
O=C(/C=C/c1ccco1)Nc1cccc(C(=O)Nc2ccccc2C(=O)O)c1	EPAC1 antagonist 50µM
COc1ccc(C2=Nn3c(nnc3-c3ccco3)SC2)cc1	none
CCOc1ccc(C(=O)c2cn(CC(=O)Nc3ccc4c(c3)OCCO4)c3ccc(F)cc3c2=O)cc1	none (no result: EPAC2 antag, EPAC1 antagonist, EPAC2 ag, EPAC1 ag)
CCN(CC)c1ccc2cc(C(=O)Nc3ccccn3)c(=O)oc2c1	USP1 inh inconclusive, EPAC2 ag 100µM
CCCCc1nc(SCCOC)c2c(=O)n(C)c(=O)n(C)c2n1	EPAC2 antag 17.8µM
Cc1cccc(NC(=O)CN2C(=O)N/C(=C\c3ccccc3OCc3ccc(C(=O)O)cc3)C2=O)c1	EPAC1 antagonist 28.2µM
COC1=CC(=O)C=C(OC)C1=O	none
CCN(CC)CC#CC(OC)(c1ccccc1)c1ccccc1	EPAC2 antag 40µM
CC(C)(C)N1CC(c2nc3ccccc3n2CCOc2ccccc2)CC1=O (configuration not stated)	EPAC2 ag 10µM
COc1ccc(C(=O)/C=C/c2ccc(OC)c(COc3ccc(F)cc3)c2)cc1	USP1 inh inconclusive
Cc1ccc(C)c(-n2c3nc(=O)[nH]c(=O)c-3cc3cc([N+](=O)[O-])ccc32)c1	USP1 inh inconclusive, EPAC1 antagonist 56.2µM
COc1cc2c(cc1OC)C(COc1ccc(F)cc1)N(C(C)=O)CC2 (configuration not stated)	EPAC2 antag inconclusive
COc1ccccc1N1N=C(C(=O)c2ccccc2)C2C(=O)N(c3ccc(Br)cc3)C(=O)C21 (configuration not stated)	EPAC2 antag 44.7µM, USP1 inh inconclusive, EPAC1 antagonist inconclusive, EPAC1 ag inconclusive
CCN(CC)c1ccc2cc(NC(=O)CCC(=O)O)c(=O)oc2c1	USP1 inh 28µM, EPAC1 ag inconclusive
COc1ccccc1N1CCN(CCCNC(=O)c2cnn(-c3cccc(Cl)c3)c2C2CCN(C(=O)OC(C)(C)C)CC2)CC1	none (no result: EPAC2 antag, EPAC1 antagonist, EPAC2 ag, EPAC1 ag)
COc1ccc(NC(=O)N2CCc3c(sc4c3CCCC4)C2c2ccc(F)cc2)cc1 (configuration not stated)	none (no result: EPAC2 antag, EPAC1 antagonist, EPAC2 ag, EPAC1 ag)
Cc1ccc(C)n1Cc1ccc(C(=O)O)cc1	EPAC2 antag inconclusive, USP1 inh 25.1µM
CCC(=O)N1CCc2cc(OC)c(OC)cc2C1COc1ccccc1OC (configuration not stated)	EPAC2 antag 45µM
Cc1ccc(NC2=C(N3CCOCC3)C(=O)c3ccccc3C2=O)cc1	USP1 inh 40µM
COc1ccc(C(=O)Nc2ccccc2-c2nnn(CC(N)=O)n2)cc1	EPAC1 antagonist 89µM
CCN(CC)c1ccc2cc(C(C)=O)c(=O)oc2c1	USP1 inh inconclusive, EPAC2 ag inconclusive, EPAC1 ag inconclusive
COc1cc(C(=O)OCc2cc(=O)n3ccsc3n2)cc(OC)c1OC	none (no result: EPAC2 antag, EPAC1 antagonist, EPAC2 ag, EPAC1 ag)
N#CC1=C2SCN(Cc3ccccc3)CN2C(=O)CC1c1cccs1 (configuration not stated)	USP1 inh 15.8µM
CCN(CC)c1ccc2cc(C(N)=O)c(=O)oc2c1	USP1 inh inconclusive
Cc1cccc(-n2c3nc(=O)[nH]c(=O)c-3cc3cc([N+](=O)[O-])ccc32)c1	USP1 inh inconclusive
Cc1ccc(N(Cc2cccs2)C(=O)c2ccccc2[N+](=O)[O-])cc1	none (no result: EPAC2 antag, EPAC1 antagonist, EPAC2 ag, EPAC1 ag)
Cc1cc(C)c2oc(-c3ccc(C)c(NC(=O)/C=C/c4ccco4)c3)nc2c1	none (no result: EPAC2 antag, EPAC1 antagonist, EPAC2 ag, EPAC1 ag)
Cc1ccccc1Cc1c(C)nc2nc(SCC(=O)NC(C)c3ccccc3)nn2c1C (configuration not stated)	none (no result: EPAC2 antag, EPAC1 antagonist, EPAC2 ag, EPAC1 ag)
O=C1C=C(Nc2ccccc2O)c2ccccc2C1=O	USP1 inh 17.8µM
Cc1c(Cl)cccc1NC(=O)Nc1ccc2snnc2c1	none (no result: EPAC2 antag, EPAC1 antagonist, EPAC2 ag, EPAC1 ag)
CC(=O)c1ccc(N2CCN(c3ncnc4c3c(-c3ccccc3)cn4-c3ccc(C)c(Cl)c3)CC2)cc1	none (no result: EPAC2 antag, EPAC1 antagonist, EPAC2 ag, EPAC1 ag)
O=c1cc(-c2ccc(O)cc2)oc2c(O)c(O)c(O)c(O)c12	USP1 inh 10µM, EPAC1 antagonist 6.31µM
